Results on eight compounds are retold here after PubChem BioAssay (EPA / NIEHS).

Activity calls are given as the source filed them. Rule for the calls: active = hit-call score of the fitted dose curve at least 0.9, where 1 is the maximum; inactive = score below 0.9.

A short description of assay [1]: ATG_E_Box_CIS: Attagene CIS-FACTORIAL HepG2 Assay for human Enhancer Box (E-box) (AID 2282936). Particulars: HepG2 E-box cis-reporter transcription, actives raise or lower the signal. Put shortly: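 HepG2 cells transiently transfected with multiplexed cis-element reporter units, dosed 24 h; reporter mRNA quantified by RT-PCR, 6-FAM labelling, HpaI digestion and capillary electrophoresis. E-box (USF1) signal fitted bidirectionally vs DMSO.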

Assay [2] can be described thus: ATG_M_61_CIS: Attagene CIS-FACTORIAL HepG2 Assay for M61 Transcription Factor (Internal Marker) (AID 2282937). Particulars: HepG2 Attagene CIS-FACTORIAL M61 internal marker reporter; actives raise or lower the signal. The method, boiled down:
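Transfect HepG2 with MRTUs; dose 24 h; isolate RNA; reverse-transcribe with DNase I treatment; PCR-amplify, FAM-label and cut with HpaI for 2 h at 37 C; resolve by CE. Bidirectional fitting against DMSO.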

A short description of assay [3]: ATG_EGR_CIS: Attagene CIS-FACTORIAL HepG2 Assay for human Early Growth Response 1 (EGR1) (AID 2282938). Particulars: HepG2 Attagene CIS-FACTORIAL EGR reporter mRNA; actives raise or lower the signal. The method, boiled down:
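After a 24 h treatment of transiently transfected HepG2 cells, total RNA was reverse-transcribed and reporter sequences PCR-amplified, labelled and run on capillary electrophoresis. Reporters sit under cis-regulatory promoters sensing endogenous factors.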

A short description of assay [4]: ATG_M_19_CIS: Attagene CIS-FACTORIAL HepG2 Assay for M19 Transcription Factor (Internal Marker) (AID 2282939). Particulars: HepG2 Attagene CIS-FACTORIAL M19 internal marker reporter; actives raise or lower the signal. Put shortly: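 Chemical-treated HepG2 (24 h) with MRTU constructs; reporter transcripts detected by fluorescent RT-PCR fragment analysis on capillary electrophoresis. Internal background marker, DMSO as baseline.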

A short description of assay [5]: ATG_ERE_CIS: Attagene CIS-FACTORIAL HepG2 Assay for Estrogen Response Element (ERE) (AID 2282940). Particulars: HepG2 ERE cis-reporter, Attagene RNA transcript; actives raise or lower the signal. Put shortly: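 Human liver cells (HepG2) bearing transiently transfected, promoter-regulated reporter units were exposed 24 h. Reporter mRNA induction was detected by capillary electrophoresis of labelled RT-PCR products and fitted bidirectionally to DMSO.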

Assay [6] is described as follows: ATG_Ets_CIS: Attagene CIS-FACTORIAL HepG2 Assay for human Erythroblast Transformation Specific (ETS) (AID 2282941). Particulars: HepG2 ETS cis-reporter transcription, actives raise or lower the signal. The method, boiled down: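 HepG2 cells transfected with multiple cis-regulated reporter units measuring endogenous ETS-driven transcription, 24 h after dosing. Reporter mRNA quantified by RT-PCR with capillary electrophoresis; bidirectional fit relative to DMSO.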

Assay [7] addresses Hepatocyte nuclear factor 3-beta (Homo sapiens) (UniProt Q9Y261). Nature of the assay: ATG_FoxA2_CIS: Attagene CIS-FACTORIAL HepG2 Assay for human Forkhead box A2 (FOXA2) (AID 2282942). Particulars: HepG2 cis-reporter transcription factor activity, 24 h; actives raise or lower the signal. The method, boiled down:
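24 h dosing of HepG2 bearing cis-reporter constructs; mRNA readout by RT-PCR/CE fluorescence; bidirectional fit, DMSO baseline.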

Assay [8] is described as follows: ATG_FoxO_CIS: Attagene CIS-FACTORIAL HepG2 Assay for human Forkhead box O (FoxO) (AID 2282943). Particulars: HepG2 Attagene cis-reporter, FoxO element, mRNA; actives raise or lower the signal. The method, boiled down: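 Transfected HepG2 reporter cells exposed to test chemical for 24 h; reporter RNA measured by reverse transcription, PCR and fluorescent capillary electrophoresis; curves fitted for increases and decreases against DMSO.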

Assay [9] can be described thus: ATG_GATA_CIS: Attagene CIS-FACTORIAL HepG2 Assay for human GATA Binding Protein (AID 2282944). Particulars: HepG2 GATA cis-element reporter, Attagene multiplex mRNA; actives raise or lower the signal. Put shortly:
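Transfected cis-reporter HepG2 cells were treated with chemicals for 24 hours. Total RNA was then converted to cDNA, amplified with reporter-specific primers and analysed by fluorescent capillary electrophoresis, using DMSO-treated wells as baseline.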

The nature of assay [10]: ATG_GLI_CIS: Attagene CIS-FACTORIAL HepG2 Assay for human Zinc Finger Protein GLI1 (AID 2282945). Particulars: HepG2, Attagene cis-factorial reporter mRNA, GLI element; actives raise or lower the signal. Put shortly:
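Transiently transfected HepG2 cells report endogenous transcription factor activity via cis-element-driven reporter units. After 24 h compound exposure, reporter mRNA was measured by RT-PCR with capillary electrophoresis; bidirectional fitting against DMSO baseline.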

Assay [11] has as its target Bile acid receptor (Homo sapiens) (UniProt Q96RI1). Nature of the assay: ATG_IR1_CIS: Attagene CIS-FACTORIAL HepG2 Assay for human Nuclear Receptor Subfamily 1 Group H Member 4 (NR1H4), IR1 submotif (AID 2282946). Particulars: IR1 reporter transcription, actives raise or lower the signal. The method, boiled down: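 HepG2 cells transiently transfected with multiple cis-promoter-driven reporter units to measure endogenous transcription factor activity; 24 h exposure. Reporter mRNA read by RT-PCR, FAM labelling, HpaI digestion and capillary electrophoresis. Bidirectional fit versus DMSO.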

Assay [12] can be described thus: ATG_GRE_CIS: Attagene CIS-FACTORIAL HepG2 Assay for human Glucocorticoid Response Elements (GRE) (AID 2282947). Particulars: HepG2 GRE cis-reporter, Attagene multiplex mRNA; actives raise or lower the signal. Put shortly:
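Transiently transfected HepG2 cells carrying GRE cis-reporter units (endogenous TF activity) dosed 24 h; reporter mRNA quantified by RT-PCR, 6-FAM labelling, HpaI digestion and capillary electrophoresis. Bidirectional fit versus DMSO baseline.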

A short description of assay [13]: ATG_ISRE_CIS: Attagene CIS-FACTORIAL HepG2 Assay for human Interferon Regulatory Factor 1 (IRF1) binding to an Interferon-Stimulated Response Element (ISRE) (AID 2282948). Particulars: HepG2 ISRE cis-reporter (Attagene), mRNA transcription readout; actives raise or lower the signal. The method, boiled down: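 Transiently transfected HepG2 cells carrying cis-element reporter units, dosed 24 hours. Reporter mRNA quantified by RT-PCR, fluorescent primer extension, HpaI digestion and capillary electrophoresis. Bidirectional fitting relative to DMSO.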

Assay [14] can be described thus: ATG_M_32_CIS: Attagene CIS-FACTORIAL HepG2 Assay for M32 Transcription Factor (Internal Marker) (AID 2282949).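 Note: background control marker of the multiplexed CIS panel rather than a real target.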 Particulars: HepG2 Attagene cis-factorial M32 reporter, mRNA; actives raise or lower the signal. The method, boiled down: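 HepG2 cells transiently transfected with multiplexed cis-regulated reporter units, dosed 24 h. Reporter mRNA quantified by RT-PCR, 6-FAM labelling, HpaI digestion and capillary electrophoresis; bidirectional fit vs DMSO.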

Assay [15] can be described thus: ATG_M_06_CIS: Attagene CIS-FACTORIAL HepG2 Assay for M06 Transcription Factor (Internal Marker) (AID 2282950). Particulars: HepG2 Attagene CIS-FACTORIAL M06 internal marker reporter; actives raise or lower the signal. The method, boiled down: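 Cells (HepG2, transiently carrying cis-driven reporter units) receive chemical for 24 h before RNA isolation. Reporter cDNA is PCR-amplified, FAM-labelled by primer extension, HpaI-digested and sized on a capillary analyser.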

Assay [16] deals with Hypoxia-inducible factor 1-alpha (Homo sapiens) (UniProt Q16665). Nature of the assay: ATG_HIF1a_CIS: Attagene CIS-FACTORIAL HepG2 Assay for human Hypoxia Inducible Factor 1 (HIF1A) (AID 2282951). Particulars: HepG2 Attagene cis-factorial HIF1a reporter transcription; actives raise or lower the signal. Put shortly: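 After 24 h chemical exposure of reporter-transfected HepG2 cells, reporter cDNA was PCR-amplified, labelled by 6-FAM primer extension (2 min 95 C, 20 s 68 C, 10 min 72 C), HpaI-cut (2 h, 37 C) and analysed by CE.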

Assay [17] has as its target Hepatocyte nuclear factor 6 (Homo sapiens) (UniProt Q9UBC0). The assay can be described thus: ATG_HNF6_CIS: Attagene CIS-FACTORIAL HepG2 Assay for human Hepatocyte Nuclear Factor 6 (HNF6) (AID 2282952). Particulars: HepG2 Attagene cis-factorial HNF6 reporter transcription; actives raise or lower the signal. The method, boiled down: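 HepG2, transient MRTU transfection (cis promoters); 24 h chemical exposure; total RNA → oligo(dT) RT → PCR → 6-FAM labelling → HpaI cut → CE; bidirectional fit vs DMSO.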

Assay [18] can be described thus: ATG_MRE_CIS: Attagene CIS-FACTORIAL HepG2 Assay for human Metal Responsive Element (MRE) (AID 2282954). Particulars: HepG2 MRE cis-reporter transcription, Attagene multiplex; actives raise or lower the signal. The method, boiled down:
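HepG2 cells transiently transfected with cis-element-driven reporter units; mRNA measured 24 h after dosing. Reporter transcripts quantified by RT-PCR, FAM labelling, HpaI digestion and capillary electrophoresis; bidirectional fit versus DMSO.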

Assay [19] addresses Heat shock factor protein 1 (Homo sapiens) (UniProt Q00613). Nature of the assay: ATG_HSE_CIS: Attagene CIS-FACTORIAL HepG2 Assay for human Heat Shock Transcription Factor 1 (HSE) (AID 2282953). Particulars: HepG2 HSE cis-reporter, Attagene RNA transcription; actives raise or lower the signal. Put shortly:
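Liver-derived HepG2 cells carry transiently introduced multiple reporter units governed by cis promoters. Reporter RNA measured 24 h post-dose through reverse transcription, PCR amplification, fluorescent labelling and capillary electrophoresis, normalised to DMSO.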

Sequence of Heat shock factor protein 1 (Homo sapiens) (Q00613 whole entry, looked up): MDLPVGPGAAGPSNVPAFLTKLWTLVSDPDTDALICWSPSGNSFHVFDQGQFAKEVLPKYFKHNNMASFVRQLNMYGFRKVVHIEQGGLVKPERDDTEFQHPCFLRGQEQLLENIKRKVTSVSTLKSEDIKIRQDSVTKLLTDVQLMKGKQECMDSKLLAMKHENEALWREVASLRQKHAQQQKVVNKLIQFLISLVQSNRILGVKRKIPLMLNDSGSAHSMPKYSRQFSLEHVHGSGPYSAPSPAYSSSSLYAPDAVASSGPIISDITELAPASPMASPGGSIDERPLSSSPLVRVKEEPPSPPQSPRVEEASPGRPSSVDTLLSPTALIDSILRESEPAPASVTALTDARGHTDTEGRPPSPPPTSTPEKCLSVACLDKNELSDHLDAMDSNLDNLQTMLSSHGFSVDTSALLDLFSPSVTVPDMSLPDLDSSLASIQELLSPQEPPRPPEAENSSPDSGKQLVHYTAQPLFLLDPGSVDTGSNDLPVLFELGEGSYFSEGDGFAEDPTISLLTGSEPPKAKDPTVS
Sequence of Hepatocyte nuclear factor 3-beta (Homo sapiens) (Q9Y261 whole entry, looked up): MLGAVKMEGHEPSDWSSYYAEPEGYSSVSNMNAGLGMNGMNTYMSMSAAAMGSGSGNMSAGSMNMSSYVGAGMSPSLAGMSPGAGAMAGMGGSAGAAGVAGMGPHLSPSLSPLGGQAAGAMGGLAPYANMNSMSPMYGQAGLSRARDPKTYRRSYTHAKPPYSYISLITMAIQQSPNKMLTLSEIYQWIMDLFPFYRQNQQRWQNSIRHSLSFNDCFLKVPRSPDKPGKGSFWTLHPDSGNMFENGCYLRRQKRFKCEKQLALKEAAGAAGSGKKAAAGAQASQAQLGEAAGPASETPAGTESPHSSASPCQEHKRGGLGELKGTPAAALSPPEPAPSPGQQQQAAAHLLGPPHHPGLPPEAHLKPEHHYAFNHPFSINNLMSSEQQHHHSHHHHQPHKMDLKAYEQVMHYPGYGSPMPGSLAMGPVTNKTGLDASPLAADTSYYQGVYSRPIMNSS
Sequence of Hypoxia-inducible factor 1-alpha (Homo sapiens) (Q16665 whole entry, looked up): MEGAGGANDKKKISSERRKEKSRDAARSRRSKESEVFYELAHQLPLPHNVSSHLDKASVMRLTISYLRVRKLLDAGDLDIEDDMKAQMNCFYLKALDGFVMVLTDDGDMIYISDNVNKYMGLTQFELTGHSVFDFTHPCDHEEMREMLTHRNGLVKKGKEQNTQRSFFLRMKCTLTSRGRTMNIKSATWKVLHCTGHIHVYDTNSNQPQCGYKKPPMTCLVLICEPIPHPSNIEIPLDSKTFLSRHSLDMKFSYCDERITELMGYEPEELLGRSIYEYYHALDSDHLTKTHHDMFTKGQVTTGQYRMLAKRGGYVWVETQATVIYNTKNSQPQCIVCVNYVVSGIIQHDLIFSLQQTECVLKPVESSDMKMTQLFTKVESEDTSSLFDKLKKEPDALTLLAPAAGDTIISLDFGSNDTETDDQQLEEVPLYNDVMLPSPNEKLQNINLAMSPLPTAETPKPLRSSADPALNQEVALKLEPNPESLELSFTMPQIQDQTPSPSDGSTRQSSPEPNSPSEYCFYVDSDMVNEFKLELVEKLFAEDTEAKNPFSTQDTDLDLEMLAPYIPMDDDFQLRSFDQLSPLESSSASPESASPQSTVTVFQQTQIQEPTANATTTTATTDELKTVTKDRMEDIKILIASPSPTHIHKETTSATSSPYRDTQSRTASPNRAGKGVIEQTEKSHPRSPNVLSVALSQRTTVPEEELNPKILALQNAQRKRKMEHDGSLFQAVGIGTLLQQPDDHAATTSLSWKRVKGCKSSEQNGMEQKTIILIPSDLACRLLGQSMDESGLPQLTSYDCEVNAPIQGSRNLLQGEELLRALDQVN
Sequence of Hepatocyte nuclear factor 6 (Homo sapiens) (Q9UBC0 whole entry, looked up): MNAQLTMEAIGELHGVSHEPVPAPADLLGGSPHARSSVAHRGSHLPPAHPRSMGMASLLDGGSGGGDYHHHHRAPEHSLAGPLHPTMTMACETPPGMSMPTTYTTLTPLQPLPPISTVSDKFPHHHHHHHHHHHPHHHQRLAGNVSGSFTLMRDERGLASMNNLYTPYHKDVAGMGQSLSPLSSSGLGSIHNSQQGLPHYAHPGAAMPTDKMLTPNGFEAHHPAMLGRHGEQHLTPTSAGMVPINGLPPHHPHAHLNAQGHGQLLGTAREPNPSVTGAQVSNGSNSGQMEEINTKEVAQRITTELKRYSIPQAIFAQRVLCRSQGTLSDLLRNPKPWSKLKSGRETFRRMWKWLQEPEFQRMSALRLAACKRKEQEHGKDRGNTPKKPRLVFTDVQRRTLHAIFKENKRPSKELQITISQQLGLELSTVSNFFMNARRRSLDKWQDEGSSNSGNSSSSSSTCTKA
Sequence of Bile acid receptor (Homo sapiens) (Q96RI1 whole entry, looked up): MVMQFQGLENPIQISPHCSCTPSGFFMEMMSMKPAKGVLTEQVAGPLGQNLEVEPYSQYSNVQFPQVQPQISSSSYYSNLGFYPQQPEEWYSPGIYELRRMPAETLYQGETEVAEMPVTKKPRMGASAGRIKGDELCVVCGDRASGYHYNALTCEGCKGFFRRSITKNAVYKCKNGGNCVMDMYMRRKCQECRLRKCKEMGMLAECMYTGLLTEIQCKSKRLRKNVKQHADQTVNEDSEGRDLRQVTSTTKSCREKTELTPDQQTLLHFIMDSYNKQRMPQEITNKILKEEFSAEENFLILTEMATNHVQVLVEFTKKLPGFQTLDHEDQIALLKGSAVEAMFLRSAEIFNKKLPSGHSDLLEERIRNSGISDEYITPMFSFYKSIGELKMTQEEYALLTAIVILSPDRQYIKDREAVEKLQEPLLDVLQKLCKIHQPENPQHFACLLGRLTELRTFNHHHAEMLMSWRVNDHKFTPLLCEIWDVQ

On to `COP(N)(=S)OC`, for which the outcome in assay [1], in [2], in assay [3], in assay [4], in [5] and in assay [6] was inactive. The result in assay [7], in assay [8], in [9], in [10], in assay [11] and in assay [12] was inactive. The call in [13], in assay [14], in [15], in assay [16], in assay [17] and in assay [18] was inactive.
Take `C=C(C)C(=O)OCC1CO1` (stereo not given): the outcome in assay [1], in assay [2], in assay [3], in assay [4], in [5] and in assay [6] was inactive. Also, the call in assay [7], in assay [8], in assay [9], in [10], in [11] and in assay [12] was inactive. Besides, the call in assay [13], in assay [15], in [16], in assay [17], in [19] and in [18] was inactive.
A word on the AC50: it is the concentration giving half of the maximal activity seen. With `CC(C)(C)c1ccccc1OP(=O)(Oc1ccccc1)Oc1ccccc1`, the outcome in [1], in assay [2], in assay [3], in assay [4], in [6] and in assay [7] was inactive. Besides, the compound was called inactive in [8], in assay [9], in [10], in assay [12], in assay [14] and in assay [15]. In addition, the compound was called inactive in assay [16], in assay [17], in assay [19] and in assay [18]. Also, the AC50 is 12.4 µM (active) in assay [5], 26.5 µM (active) in assay [11] and 50.2 µM (active) in assay [13].
As for `CCCCOCC1CO1` (stereo not given), the outcome in assay [1], in assay [2], in [3], in assay [4], in assay [5] and in [6] was inactive. Further, the compound was called inactive in assay [7], in [8], in assay [9], in assay [10], in assay [11] and in assay [12]. Besides, the call in assay [13], in assay [14], in [15], in [16], in [17] and in assay [18] was inactive.
Consider `Oc1ccccc1Br`, for which the result in assay [1], in assay [2], in assay [3], in [4], in assay [5] and in assay [6] was inactive. Besides, the compound was called inactive in assay [7], in assay [8], in [9], in [10], in assay [11] and in assay [12]. For the same compound, the compound was called inactive in assay [13], in assay [15], in assay [16], in assay [17], in assay [19] and in [18].
As to `c1ccc(OP(Oc2ccccc2)Oc2ccccc2)cc1`, the outcome in [1], in [2], in assay [3], in assay [4], in [6] and in assay [7] was inactive. For the same compound, the compound was classed as inactive in assay [8], in [9], in [10], in [12], in [13] and in assay [14]. The result in [15], in [16], in assay [17], in [19] and in assay [18] was inactive. Further, the AC50 in [5] was 72.9 µM (active).
`c1nc[nH]n1`: the result in [1], in assay [2], in assay [3], in [4], in assay [6] and in [7] was inactive. The compound was called inactive in [8], in [9], in assay [10], in assay [11], in [12] and in assay [13]. The outcome in assay [15], in [16], in [17], in assay [19] and in assay [18] was inactive. Further, in assay [5], the AC50 was 29 µM (active).
For `O=P1(N(CCCl)CCCl)NCCCO1` (stereo not given), the result in assay [1], in assay [2], in assay [3], in assay [4], in [6] and in [7] was inactive. The compound was classed as inactive in [8], in assay [9], in [10], in assay [11], in [12] and in [13]. Further, the compound was called inactive in assay [14], in assay [15], in [17], in assay [19] and in [18]. Besides, the AC50 in assay [5] was 3.3 µM (active).
